In PubChem BioAssay (EPA / NIEHS) one finds outcome and AC50 data, which are given here for 33 molecules.

“And” between values parts separate entries of the source, which are not always exact repeats. Equal values may be shown once. Results filed as inconclusive are left out. The source made the active and inactive calls. The calls were made as follows: active = hit-call score of the fitted dose curve at least 0.9, where 1 is the maximum; inconclusive = response in the unintended direction; inactive = score below 0.9.

Read-out in the assay: Cytochrome P450 2B6 (Homo sapiens) (UniProt P20813)
Briefly: CLD_CYP2B6_48hr: CellzDirect (CLD) Gene Expression Assay for xenobiotic metabolism (CYP2B6) at 48 hours (AID 2283699).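 Also: actives raise transcript level above DMSO so potency reflects induction.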 On the procedure: CLD_48hr is a cell-based, multiplexed-readout assay that uses hepatocyte, a human liver primary cell, with measurements taken at 48 hours after chemical dosing in a 96-well plate.CLD_CYP2B6_48hr is one of 16 assay component(s) measured or calculated from the CLD_48hr assay. It is designed to make measurements of mRNA induction, a form of inducible reporter, as detected with chemiluminescence signals by Quantitative Nuclease Protection Assay (qNPA) technology.Data from the assay component CLD_CYP2B6_48hr was analyzed at the endpoint, CLD_CYP2B6_48hr, in the positive analysis fitting direction relative to DMSO as the negative control and baseline of activity. Using a type of inducible reporter, gain-of-signal activity can be used to understand changes in the reporter gene as they relate to the gene CYP2B6. Furthermore, this assay endpoint can be referred to as a primary readout. To generalize the intended target to other relatable targets, this assay endpoint is annotated to the cyp intended target family, where subfamily is xenobiotic metabolism.
Human hepatocyte cultures were treated daily for two consecutive days with fresh dosing solutions containing appropriate concentrations of the 320 ToxCast chemicals (chemical identities were blinded to CellzDirect and other ToxCast collaborators), vehicle control (0.2% DMSO), and positive control inducers as summarized in Table 1. Due to the large number of treatment groups and chemicals examined, the ToxCast chemicals were divided into two groups (spanning two independent cultures of hepatocytes from separate donor preparations (Hu778: ToxCast plates 1 and 2; Hu776: ToxCast plates 3 and 4). Each preparation of human hepatocyte cultures was treated with respective vehicle control, medium only control, set of six positive controls/reference chemicals for the five hepatic receptor pathways, and a subset of eight of the ToxCast chemicals (indoxacarb, pyrithiobac-sodium, norflurazon, cyhalofop-butyl, methomyl, thiram, acetochlor, and propiconazole). These replicate data, coupled with internal replicates designed within the blinded ToxCast chemical library, provided additional data to evaluate interindividual differences between hepatocyte preparations and their potential impact on chemical profiles.Cell morphology and integrity were evaluated using phase-contrast microscopy as an indicator of hepatocyte cell health (Tyson & Green, 1987). Cultures for each treatment group (i.e., media, vehicle [0.2% DMSO], positive control inducers [multiple concentrations], and the ToxCast chemicals [multiple concentrations]) were observed and cell morphology was assessed relative to vehicle control cultures at each harvest time point (0, 6, 24, or 48 h). […] Images were evaluated at the conclusion of the study to assess changes in cell integrity and account for the effects of chemical exposure on uncharacteristic changes in concentration-dependent gene expression profiles. The results from these determinations of apparent cytotoxicity were annotated (yes/no) alongside the corresponding qNPA data for reference.At the conclusion of each treatment period, hepatocyte cultures (96-well) were washed with 1 volume of HBSS, lysed by addition of 25 ul ArrayPlate lysis buffer (HTG, Tucson, AZ), and 70 ul/well of Denaturation Oil, denatured by incubation at 95C for 10 min, and frozen at approximately -70C until analysis by nuclease protection assay (qNPA) (Roberts et al., 2007). For qNPA analysis, cell lysates were thawed at 50C for approximately 30 min, qNPA probes were added, and samples were incubated at 95C for 10 min to begin the detection process by denaturing the target RNA, dissociating the duplexes and secondary structure hybridization. At the conclusion of the hybridization period, S1 nuclease reagent was added to each sample to digest all nonprotected nucleotides at 50C for 60-90 min. […]
With `CCCOC(=O)c1ccc(C(=O)OCCC)nc1`, the molecule was classed as inactive. Consider `OB(O)O`, for which the result was inactive. Still for that read-out and setting: in the case of `CC(C)(c1ccc(O)cc1)c1ccc(O)cc1` it was “inactive”; in that of `c1ccc2[nH]c(-c3cscn3)nc2c1`, “inactive”.

Regarding `CCN(Cc1c(F)cccc1Cl)c1c([N+](=O)[O-])cc(C(F)(F)F)cc1[N+](=O)[O-]`, the concentration at half-maximal activity (AC50) (commonly the concentration giving half of the maximal activity seen) is 0.273 µM (active). Take `CCOC(=O)COc1cc(-n2ncc(C(F)(F)F)c(C)c2=O)c(F)cc1Cl`: the outcome was inactive. With `C=CCOC(Cn1ccnc1)c1ccc(Cl)cc1Cl` (stereo not drawn), the AC50 is 0.163 µM (active). Same read-out and setting: next, `CCN(CC)C(=O)c1cccc(C)c1`: 3.6 µM (active). On the same count and under the same terms, in the case of `CCCCC(CC)CN1C(=O)C2C3C=CC(C3)C2C1=O` (stereo not drawn) it was 4.6 µM (active); in that of `CN(C)C(=O)Nc1ccc(Cl)c(Cl)c1`, 3.85 µM (active); in that of `CCCN(CCC)C(=O)SCC`, 381 nM (active) and 209 nM (active).

Regarding `CCSC(=O)N(CC(C)C)CC(C)C`, the outcome was inactive. For the molecule `COC(=O)c1cccc(C)c1S(=O)(=O)NC(=O)Nc1nc(OCC(F)(F)F)nc(N(C)C)n1`, the AC50 is 5.1 µM (active). Same read-out and setting: in the case of `COC(=O)CSc1cc(N=c2sc(=O)n3n2CCCC3)c(F)cc1Cl` it was 4.48 µM (active). On to `CCCCCOC(=O)COc1cc(N2C(=O)C3=C(CCCC3)C2=O)c(F)cc1Cl`, for which the outcome was inactive. Same read-out and setting: next, `CCCCOC(=O)C(C)Oc1ccc(Oc2ccc(C(F)(F)F)cn2)cc1` (stereo not drawn): “inactive”; `S=C(S)NCCNC(=S)S.[Mn+2].[S-]C([S-])=NCCN=C([S-])[S-].[Zn+2]`: “inactive”. Regarding `CCCN(CCC)c1c([N+](=O)[O-])cc(C(F)(F)F)c(N)c1[N+](=O)[O-]`, the AC50 was 3.56 µM (active). Take `CCOC(=O)C(C)Oc1ccc(Oc2nc3ccc(Cl)cc3o2)cc1` (stereo not drawn): the outcome was inactive. For the molecule `CC(C)(C)[C@@H](O)[C@@H](Cc1ccc(Cl)cc1)n1cncn1`, the outcome was inactive. Consider `CCCCC(CC)COC(=O)c1ccccc1C(=O)O` (stereo not drawn), for which the AC50 was 20 µM (active). Regarding `CCC(C)OC(=O)N1CCCCC1CCO` (stereo not drawn), the call was inactive.

For `CCNc1nc(N)nc(Cl)n1`, the call was inactive. Same read-out and setting: next, `COC(=O)c1ccccc1S(=O)(=O)NC(=O)Nc1nc(OC(F)F)cc(OC(F)F)n1`: “inactive”. Consider `c1ccc(Nc2ccccc2)cc1`, for which the AC50 was 4.79 µM (active). Consider `CCCCCCC(C)OC(=O)COc1nc(F)c(Cl)c(N)c1Cl` (stereo not drawn), for which the molecule was classed as inactive. Same read-out and setting: in the case of `COC(=O)c1c(Cl)nn(C)c1S(=O)(=O)NC(=O)Nc1nc(OC)cc(OC)n1` it was “inactive”. `CCC(O)=C1C(=O)CC(C(=O)O)CC1=O` (stereo not drawn): the AC50 was 0.000247 µM (active). As to `CCCCOC(=O)[C@@H](C)Oc1ccc(Oc2ccc(C(F)(F)F)cn2)cc1`, the call was inactive. Regarding `CC1(C)C(C=C(Cl)Cl)C1C(=O)OCc1cccc(Oc2ccccc2)c1` (stereo not drawn), the AC50 is 3.87 µM (active). As for `C#CCOC(=O)[C@@H](C)Oc1ccc(Oc2ncc(Cl)cc2F)cc1`, the outcome was inactive. In the case of `CCCCOCCOCCOCc1cc2c(cc1CCC)OCO2`, the AC50 is 0.83 µM (active).

Regarding `CCOC(=O)NCCOc1ccc(Oc2ccccc2)cc1`, the AC50 was 10.8 µM (active).
